Shown are actives, neighbours in structure and some others; about 19% of the full set was active somewhere.
HT1080NT lethal: kills 2HG-producing HT-1080-NT fibrosarcoma cells. HT-1080-NT fibrosarcoma viability, CellTiter-Glo ATP luminescence, 48 h. Potency, µM (highest dose often 46.1 µM), for the others: at the highest dose activity, negative = less viability, usual class: cytotoxic. 1.6% of 360,000 active. AID 686970;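 note: NT is the 2HG producing partner of a matched IDH1 knockdown line; potency is the fitted concentration of half-maximal effect; 0% = DMSO-treated cells and -100% = media-only wells without cells; nearly all actives have a fitted effect of over 55% in size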
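Toxicity toward the 2HG-producing NT line was scored as %Activity, normalised to DMSO and no-cell wells, from CellTiter-Glo luminescence after 48 hours' treatment.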
IL-1B inflam inh: inhibitors of inflammasome signaling (IL-1 beta secretion). THP-1 LPS/ATP IL-1B secretion, AlphaLISA, 16 h; active compounds read low. activity change, % at 57.5 µM. 4.7% of 360,000 active. AID 743279; in the data active = activity change below about -50%; inconclusive = mostly about -30% to -49%
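THP-1 cells pretreated 1 hr with compounds (up to 57.5 uM final), then stimulated with LPS (250 ng/mL final) plus ATP (1.25 mM final); secreted IL-1B measured by AlphaLISA after 16 hr, decreased signal indicating inhibition.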
TDP1 cell CPT: growth inhibition of DT40 Tdp1-/-;hTDP1 cells with camptothecin (screen for TDP1 inhibitors); Potency, µM (doses to about 46.2 µM), without a hit: top-dose activity change, negative = growth inhibition, usual class: inhibitors; AID 686979; chicken DT40 Tdp1-/-;hTDP1 cells + 20 nM CPT, ATP luminescence, 48 h; 12% of 420,000 active; note: potency is the fitted concentration of half-maximal effect; nearly all actives have a fitted effect of over 55% in size
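Cell growth measured by CellTiter-Glo luminescence after a minimum 48 h, 37 C compound exposure with 20 nM CPT in Tdp1-knockout DT40 cells stably expressing hTDP1, seeded 400/well; qHTS titration format.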
HT1080 IDH1KD tx: kills HT-1080 cells with IDH1 knockdown | HT-1080 IDH1 knockdown viability, ATP luminescence, 48 h | 2% of 360,000 active | Potency, µM (top dose mostly 46.1 µM), without a hit: at the top dose activity, negative = toxicity, actives largely listed as cytotoxic;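 note: potency is the fitted concentration of half-maximal effect; 0% = DMSO wells and -100% = cell-free medium wells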
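CellTiter-Glo luminescence after 48 h compound exposure at 37 degrees C of IDH1-knockdown HT-1080 cells in 5% FBS RPMI. %Activity scaled between DMSO wells and cell-free media wells, with curves fitted and assigned curve classes.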
DT40 TDP1 no CPT: qHTS for Inhibitors of human tyrosyl-DNA phosphodiesterase 1 (TDP1): qHTS in cells in absence of CPT; DT40 Tdp1-/- hTDP1 cells, no CPT, ATP luminescence, 48 h; Potency, µM (highest dose often 46.2 µM), inactives show at the highest dose activity change, negative = growth inhibition, hits mostly inhibitors; 15% of 420,000 active; AID 686978, 2013; note: potency is the fitted concentration of half-maximal effect; nearly all actives have a fitted effect of over 55% in size
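Camptothecin absent (DMSO only). Human TDP1-complemented DT40 knockout cells, 400 cells/well, 37 °C for minimum 48 hr; ATP measured via CellTiter-Glo, 30 min dark incubation, luminescence.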
* hit, by the source's call; ? = inconclusive; / = not tested or not shown; [ ] = dose if it differs, or a comment. Unless noted, calls come from the whole dose curve; as a rule, active = well fitted curve in the direction sought with a large enough effect; inconclusive = small, poorly fitted or top-dose-only effect, or another doubt; inactive = no such curve, though single readings can be large; an effect the other way counts as inactive or inconclusive. Unless noted, % is set by controls: 0 for no effect and ±100 for the full control effect.

SMILES	HT1080NT lethal	IL-1B inflam inh	TDP1 cell CPT	HT1080 IDH1KD tx	DT40 TDP1 no CPT
COc1ccc(CCNC(=S)NCc2ccc(Cl)c(Cl)c2)cc1OC	?	-85*	-3%	?	?
COC(=O)/C=C\C(C#N)(C#N)N=Cc1ccc(OC)cc1	?	0	1.3µM*	5.8µM*	0.65µM*
COc1ccccc1C(CNC(=O)c1ccc(OCc2c(C)noc2C)cc1)N1CCCC1 (stereo unspecified)	-8%	0	?	-2%	-16%
Cc1cc(C)n2nc(-c3cccnc3)nc2n1	7%	-8	4%	8%	-12%
CCn1c(SCC(=O)N2CCCC2)nnc1-c1ccc(S(=O)(=O)N2CCCCCC2)cc1	3%	-5	?	6%	?
Cc1[nH]c2ccccc2c1CN1CCC(CO)(Cc2ccccc2)CC1	-1%	-16	13µM*	-1%	?
CCOc1cccc(/C=N/N=C/c2cccc(OCC)c2O)c1O	24%	3	-11%	13%	-1%
NC(=O)CCC(C(=O)O)N1C(=O)C2C3CCC(C3)C2C1=O (stereo unspecified)	3%	8	-2%	5%	0%
Cc1cc(C(=O)N/N=C/c2ccc(OCc3ccccc3)cc2)c(C)o1	-30%	-22	?	-16%	16µM*
COc1cc(-c2cc(OC)c3c(C)oc(C)c3c(=O)c2)ccc1OC(=O)c1ccccc1C	/	/	5.2µM*	/	8.2µM*
Cc1onc(-c2ccccc2Cl)c1C(=O)c1ccccc1	6%	/	-9%	10%	?
COc1ccccc1CN(C)C(=O)c1cc(-c2cccs2)nc2ccccc12	?	-11	?	?	16µM*
COc1cc(O)c(CC=C(C)C)c(O)c1C(=O)CCc1ccc(O)cc1	-24%	8	21µM*	?	21µM*
O=C(Nc1ccc(Cl)c(Cl)c1)N(Cc1c[nH]c2ccccc12)C1CCCCC1	/	/	5.8µM*	/	9.2µM*
CN(CCc1cnn(C)c1)Cc1nc(CC2CC2)no1	-1%	2	-7%	13%	-18%
Cc1ccc(S(=O)(=O)N2CCN(C(=O)COC(=O)Cc3cccc(C(F)(F)F)c3)CC2)c(C)c1	5%	10	-29%	0%	?
CCOC(=O)c1ccccc1NC(=O)Nc1ccc(OC)c(OC)c1	-10%	-67*	-24%	-30%	7%
Cc1cccc(NC(=O)c2ccccn2)c1C	0%	0	?	9%	?
CC1(C(=O)NS(=O)(=O)C2CC2)CCN(C(=O)c2cccc(Cl)c2)C1 (stereo unspecified)	12%	0	-22%	?	2%
CCc1ccc(CN(Cc2ccco2)c2cnc(S(C)(=O)=O)nc2C(=O)Nc2cccc(C)c2)cc1	/	/	13µM*	/	21µM*
O=C(Nc1ccc(Cl)cc1)c1cc(Br)ccc1OCC(=O)N1CCOCC1	0%	-92*	?	5%	?
O=C(/C(=N\Nc1ccc([N+](=O)[O-])cc1)Sc1nnnn1-c1ccccc1)c1ccccc1	?	0	?	23µM*	?
COc1ccc(/C=N/NC(=O)c2cc(-c3ccccc3)nc3ccccc23)cc1O	-16%	40	10µM*	-25%	1.3µM*
O=C(N=C1SC2CS(=O)(=O)CC2N1Cc1ccccc1)C1CCCCC1 (stereo unspecified)	24%	31	-14%	12%	-4%
CCn1cc(C(=O)NCCc2ccc(OC)cc2)c(=O)c2ccc(C)nc21	12%	7	?	17%	23µM*
Cc1nn2c(-c3ccc(S(=O)(=O)N4CCN(CCO)CC4)o3)nnc2c2ccccc12	-8%	0	-24%	-16%	-17%
COc1cccc(OC)c1CN1CCC2(CCC(CNC(=O)c3ccccc3)O2)CC1 (stereo unspecified)	/	/	9%	/	-24%

Screening results: PubChem BioAssay, National Center for Advancing Translational Sciences (NCATS)
